Data: PubChem BioAssay (EPA / NIEHS)
Records with an inconclusive call do not appear. Active and inactive are the calls of the source. Rule for the calls: active = hit-call score of the fitted dose curve at least 0.9, where 1 is the maximum; inconclusive = response in the unintended direction; inactive = score below 0.9.

assay: ACEA_ER_AUC_viability: ACEA Biosciences xCELLigence Real-Time Cell Analysis on Estrogen Receptor Agonism for Viability (AID 2283782);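 note: hit means loss of impedance signal meaning reduced cell growth or viability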
Summary of the method: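 Continuous-exposure impedance cell analysis uses T-47D cells in charcoal-stripped serum, eight 1:4 dilutions topping at 100 uM final, biological duplicate. Area under the growth curve at 80 h is fitted against DMSO baseline.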

| Structure (SMILES) | outcome | AC50 |
| --- | --- | --- |
| CCCCCCCCCCOC(C)=O | inactive | – |
| CC[C@H]1OC(=O)[C@H](C)[C@@H](O[C@H]2C[C@@](C)(OC)[C@@H](O)[C@H](C)O2)[C@H](C)[C@@H](O[C@@H]2O[C@H](C)C[C@H](N(C)C)[C@H]2O)[C@](C)(O)C[C@@H](C)C(=NOCOCCOC)[C@H](C)[C@@H](O)[C@]1(C)O | inactive | – |
| CCC(CC)C(=O)O | inactive | – |
| CC(C)(C)C1CCCCC1=O (stereo unspecified) | – | 24.8 µM (active) |
| O=C1CCCC(=O)O1 | inactive | – |
| CCOc1nc(F)cc2nc(S(=O)(=O)Nc3c(Cl)cccc3C(=O)OC)nn12 | inactive | – |
| CC(C)C1=CC2=CC[C@@H]3[C@](C)(CCC[C@@]3(C)C(=O)O)[C@H]2CC1 | inactive | – |
| CC(C)COC(=O)C=Cc1ccccc1 | inactive | – |
| CC(CC=O)c1ccccc1 (stereo unspecified) | – | 50 µM (active) |
| CCCCOCCOC(=O)COc1nc(Cl)c(Cl)cc1Cl | inactive | – |
| CC(C)c1ccc(C=O)cc1 | inactive | – |
| Cc1ccc([N+](=O)[O-])cc1S(=O)(=O)O | inactive | – |
| Nc1ccc(Cl)cc1Cl | – | 29.2 µM (active) |
| CCCCCCCCCCCCCCCC[N+](C)(C)CC | – | 12.3 µM (active) |
| CCCC(C)CCC(C)=O (stereo unspecified) | inactive | – |
| O=S1(=O)OC(c2ccc(O)cc2)(c2ccc(O)cc2)c2ccccc21 | inactive | – |
| Cc1cccc(N)n1 | inactive | – |
| Cc1c(C)c([N+](=O)[O-])c(C(C)(C)C)c([N+](=O)[O-])c1C | inactive | – |

| Structure (SMILES) | outcome | AC50 |
| --- | --- | --- |
| CCCOC(=O)CCCCC(=O)OCCC | – | 50 µM (active) |
| CCO[Si](CCCN=C=O)(OCC)OCC | inactive | – |
| CCCCCCCC/C=C\CCCCCCCC(=O)OCCO | – | 4.96 µM (active) |
| CC(=O)OCCC1CCCCC1 | inactive | – |
| CC(C)=CC1CC(C)CCO1 (stereo unspecified) | inactive | – |
| Cc1cc(C)c(C)c(C)c1 | inactive | – |
| CNC(=S)N(C)C | inactive | – |
| Cc1ccc(OC(=O)CC(C)C)cc1 | – | 73.8 µM (active) |
| CCN(Cc1cccc(S(=O)(=O)O)c1)c1ccc(C(=C2C=CC(=[N+](CC)Cc3cccc(S(=O)(=O)[O-])c3)C=C2)c2ccccc2)cc1 | inactive | – |
| C=C1C2CCC(C2)C1(C)C (stereo unspecified) | inactive | – |
| CC(=O)Oc1ccc(C)cc1 | inactive | – |
| C=COCCCC | inactive | – |
| FC(F)(F)C(=NOCC1OCCO1)c1ccc(Cl)cc1 | – | 74.9 µM (active) |
| CC(=O)c1ccc2c(c1)CCCC2 | – | 31.7 µM (active) |
| C=CCOCC(O)CCl (stereo unspecified) | inactive | – |
| O=[N+]([O-])c1ccc(CO)cc1 | inactive | – |
| CCCNC(=O)NS(=O)(=O)c1ccc(Cl)cc1 | inactive | – |
| C1=CCCC1 | inactive | – |
